Cav3 T inh = blocks human Cav3.2 T-type calcium channel; O95180; Cav3.2-expressing cells, Fluo-4 calcium fluorescence FDSS; hits give low values; B-score at 10 µM; hit rate 4% among 100,000;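 active means single-dose well whose peak fluorescence ratio is a statistical outlier from its plate by either plate-standardised score or position-corrected B-score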
Her2 expr inh = inhibitors of human Her2 kinase expression; P04626; SKBR-3 HER2 protein level, AlphaScreen, 18-24 h; hits give low values; HER2 level % of control, % at 10 µM; hit rate 0.69% among 65,000; AID 645;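 active means HER2 level under 5% of the carrier-only control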;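 further: 100% = DMSO carrier and 0% = 500 nM PU-H71 HSP90 inhibitor; lower value means stronger loss of Her2 protein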
PLAP act = human PLAP activation | P05187 | purified PLAP enzyme, luminescent substrate read-out; hits give high values | activation fold at 20 µM | hit rate 1.2% among 96,000 | AID 696; in the data active means activation fold above about 2
Target sequence (P05187 whole entry, looked up): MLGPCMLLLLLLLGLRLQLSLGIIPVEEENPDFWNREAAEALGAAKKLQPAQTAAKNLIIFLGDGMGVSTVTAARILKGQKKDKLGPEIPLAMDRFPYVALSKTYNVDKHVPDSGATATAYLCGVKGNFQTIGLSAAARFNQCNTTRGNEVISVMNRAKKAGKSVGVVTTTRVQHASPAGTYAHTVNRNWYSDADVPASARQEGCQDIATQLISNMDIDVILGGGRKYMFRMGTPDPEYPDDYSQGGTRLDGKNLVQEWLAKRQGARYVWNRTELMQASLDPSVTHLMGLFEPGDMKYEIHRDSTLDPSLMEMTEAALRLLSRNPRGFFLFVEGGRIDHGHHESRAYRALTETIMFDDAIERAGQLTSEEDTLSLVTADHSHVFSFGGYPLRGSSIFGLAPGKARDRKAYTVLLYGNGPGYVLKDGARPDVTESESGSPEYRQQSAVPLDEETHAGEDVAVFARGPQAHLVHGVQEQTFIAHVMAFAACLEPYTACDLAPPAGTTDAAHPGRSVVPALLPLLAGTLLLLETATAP
M1 antagonist = blocks the rat M1 muscarinic receptor response to acetylcholine. P08482. CHO-M1 cells, Fluo-4 calcium, ACh EC80 antagonist mode; hits give low values. B-score at 10 µM. hit rate 3.4% among 64,000. AID 628;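 active means calcium fluorescence response, raw or row-and-column corrected B-score, differing from the plate sample mean either way at a set confidence level, mostly lower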
M1 agonist = M1 muscarinic receptor agonism; hit rate 3% among 64,000; B-score at 10 µM; CHO-M1 cells, Fluo-4 calcium fluorescence, agonist mode; hits give high values;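 active means fluorescence rise, raw or as B-score row- and column-corrected plate score, outside the 99.7% band of its plate's samples, either direction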
M1 antag confirm = M1 muscarinic receptor (rat) antagonism, confirmed | shares compounds with M1 antagonist | CHO-M1 cells, Fluo-4 calcium, ACh EC80 antagonism; hits give low values | calcium response (max-min fluorescence) at 10 µM | hit rate 43% among 1,700 | AID 677;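 active means calcium response below the same-plate mean of wells given acetylcholine alone at its 80%-effect dose, minus 3 SD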;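 further: raw fluorescence intensity difference in arbitrary instrument units and not normalized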
mGluR4 antag = acts on human mGluR4 in M1 antagonist selectivity test. shares compounds with M1 antagonist. CHO-mGluR4 calcium flux, Fluo-4 fluorescence, glutamate EC80; hits give low values. fluorescence response (max-min) at 10 µM. hit rate 0.9% among 1,700;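 active means fluorescence response below the plate's average for near-maximal glutamate wells, less 3 SD of those wells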;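 further: raw unnormalized fluorescence span taken in the window right after glutamate addition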
The depositor's hits bear a star; nt = no result shown. Only some compounds are listed: those with a hit (about 7.9% of all), similar ones and a draw of the others.

SMILES	Cav3 T inh	Her2 expr inh	PLAP act	M1 antagonist	M1 agonist	M1 antag confirm	mGluR4 antag
CCOC(=O)c1cnc(Nc2nc3ccccc3o2)nc1CN1CCN(c2ccccc2)CC1	nt	96	nt	1.1	-0.0074	nt	nt
CC1(C)Cc2c(C#N)c(N3CCN(C(=O)c4ccco4)CC3)nc(-c3ccco3)c2CS1	-0.076	100	nt	-0.081	0.68	nt	nt
COC(=O)C1=C(C)NC2=C(C(=O)CC(C)(C)C2)C1c1cccc(C)n1 (centres undefined)	1.2	91	1.1	-0.43	-0.98	nt	nt
CCCn1c2c(c(O)c(C(=O)Nc3ncccc3C)c1=O)CCCC2	-1.8	82	1.2	-2.3*	-1.1	421*	208
CCOC(=O)Cc1csc(NC(=O)CSc2nc(N)c3c(C)c(C)sc3n2)n1	0.12	nt	0.9	nt	nt	nt	nt
CCC(C)N(CCNC(=O)CC1Oc2ccc(C)cc2NC1=O)C1CCCCC1 (centres undefined)	0.013	101	1.2	-8.8*	-1.3	21*	208
Nc1nc(CN2CCN(c3ccccc3)CC2)nc(N2CCCc3ccccc32)n1	-3	146	1.6	-3.1*	-0.12	659	252
COc1cc(C2N(c3ccc(F)cc3)C(=O)C3CCCN32)cc(OC)c1OC (centres undefined)	-0.014	71	1.7	-4.4*	-0.16	634	237
CC(=O)c1cc(C)ccc1OC(=O)c1cccc2nc(C)oc12	0.075	89	0.9	-4.2*	-0.31	666	250
CCN1CCN(c2nc3c(c(=O)n(C)c(=O)n3C)n2Cc2cccc3ccccc23)CC1	1.4	94	1.4	-3.3*	0.24	429*	202
CCn1c(N)nc2ccccc21	1.1	95	0.9	-2.5*	-1.1	706	160
COc1ccc(Oc2coc3c(CN(C)C)c(O)ccc3c2=O)cc1	-0.28	74	0.9	-3.7*	-0.058	445*	211
Cc1ccc(Cl)cc1NC(=O)c1cccc(OC(F)F)c1	-1.3	nt	0.7	nt	nt	nt	nt
CCOc1ccccc1NC(=O)NC1CC2CCCC(C1)N2Cc1nnnn1CCc1ccccc1 (centres undefined)	nt	92	1.4	0.26	0.03	nt	nt
COc1cc2c3nnc(-c4ccc(F)cc4)c-3cn(Cc3ccccc3)c2cc1OC	nt	nt	1.4	nt	nt	nt	nt
O=c1c2ccccc2n(Cc2cccc(F)c2)c(=O)n1C1CCCC1	nt	110	0.8	nt	nt	nt	nt
c1ccc(-c2cc3n(c2)CCc2ccccc2-3)cc1	-0.67	nt	nt	nt	nt	nt	nt
COc1ccccc1N1CCN(C(=O)C2c3ccccc3Oc3ccccc32)CC1	-5.8*	33	1.8	-1.3*	-0.21	573	274
CC1CC(C)CN(CCCNC(=O)COc2cc(=O)n(C)c3ccccc23)C1 (centres undefined)	0.0018	111	nt	-0.27	1.3	nt	nt
O=S(=O)(c1ccc(NCC2CCCCC2)nc1)N1CCOCC1	-0.66	122	1	-4.3*	0.66	554*	205
COC(=O)N(C)CCCC1(C)C(=O)N(C)c2ccc(O)cc21 (centres undefined)	0.48	73	1.1	-4.8*	-0.094	667	260
Cc1ccccc1OCCCC(=O)Nc1ccc(N2CCOCC2)cc1	0.63	113	1.1	-0.27	-0.087	nt	nt
Cc1sc2ncnc(NCC(c3ccco3)N(C)C)c2c1C (centres undefined)	1.6	113	nt	-21*	-0.81	582	245
COc1ccc(-n2c(COc3cccc(C)c3)nnc2SCC(=O)NCc2ccco2)cc1	-3.1	93	1.1	-0.035	1.2	nt	nt
Cc1cc2nc(C)n(CCCNC(=O)Nc3cccc4ccccc34)c2cc1C	-0.69	nt	nt	nt	nt	nt	nt
SMILES	Cav3 T inh	Her2 expr inh	PLAP act	M1 antagonist	M1 agonist	M1 antag confirm	mGluR4 antag
O=C(NC1CCCCC1)c1sc(=S)n2c1[nH]c(=O)c1ccccc12	-6.3*	61	1.3	-1.8*	2.6	529	243
CCOc1cccc(OCCCCN2CCCCC2)c1	0.51	102	0.9	-3.1*	0.36	329*	214
CCOC(=O)CN(C(=O)CSc1nnc(-c2ccncc2)n1CCCN(C)C)c1ccccc1	-0.55	98	1	-1.4*	0.28	611	249
CCCCNC(=O)c1ccccc1C(=O)NCCCC	0.33	71	1	-3.9*	-0.17	660	227
CCOC(=O)COc1cc2c3c(c(=O)oc2cc1C)CCCC3	1	80	0.8	-17*	1.5	119*	271
Cc1ccc2nc3c(cc(C#N)c(=O)n3CC3CCCO3)c(=O)n2c1 (centres undefined)	1.6	106	1.1	0.049	-1.1	nt	nt
O=C(O)COc1ccc(/C=N/NC(=O)C2CCCN2S(=O)(=O)c2ccc(Cl)cc2)cc1 (centres undefined)	0.43	nt	1.3	nt	nt	nt	nt
O=C1CC(N2CCN(c3ccc(S(=O)(=O)N4CCOCC4)cc3)CC2)C(=O)N1Cc1ccccc1 (centres undefined)	1.8	95	1.1	-3.4*	0.26	607*	186
CC(C)c1cc(NCCCN2CCOCC2)n2c(nc3ccccc32)c1C#N	-0.24	116	nt	0.16	1.1	nt	nt
O=C1C(=O)N(CCCn2ccnc2)C(c2cccnc2)/C1=C(/O)c1ccc(Cl)cc1 (centres undefined)	nt	102	nt	nt	nt	nt	nt
Cn1c(=O)c2c(nc(OCc3cccnc3)n2Cc2c(F)cccc2Cl)n(C)c1=O	2.8	174	0.8	-1.2*	0.74	509*	248
COCCOC(=O)C1=C(C)N=C2SCCC(=O)N2C1c1ccc(OC(=O)c2ccco2)cc1 (centres undefined)	-0.0051	131	1.4	-0.52	-0.52	nt	nt
Cc1ccnc(NC(=O)CCC(=O)N(CC(=O)NC2CCCCC2)Cc2ccc3c(c2)OCO3)c1	nt	121	1.4	-0.019	-0.29	nt	nt
Cc1onc(-c2ccccc2)c1C(=O)Nc1cccc(C#N)c1	-0.11	73	0.9	0.49	-0.018	nt	nt
COc1ccc(-c2[nH]ncc2-c2cnn(-c3ccccc3)c2)c(O)c1	-0.062	154	2*	-3.3*	0.38	553	202
O=C(CSc1nnc(-c2c[nH]c3ccccc23)o1)N(Cc1ccccc1)c1ccc(F)cc1	-2.5	68	nt	0.019	-1.5	nt	nt
Cc1ccc2cc3c(nc2c1)N(Cc1ccco1)CC3	-0.59	62	1	-1.3*	-0.67	319*	194
CCn1c(SCc2ccccc2)nnc1-c1ccc(S(=O)(=O)N2CCCCC2)cc1	-2	69	1.5	-2*	0.3	504	225
Cc1ccc(-c2nnc3sc(C4COc5ccccc5O4)nn23)cc1 (centres undefined)	1.2	98	0.9	-3.4*	0.31	476	223
Cc1ccc(C(=O)Nc2ccc3cn[nH]c3c2)cc1S(=O)(=O)N1CCCCC1	-1.1	nt	1.9	nt	nt	nt	nt
CCOC(=O)N1CCN(C(=O)c2ccc3c(c2)sc2nc(-c4ccccc4)cn23)CC1	0.073	94	1.1	-2.9*	3.1	397*	292
CN1CCN(c2ccc(Cl)cc2NS(=O)(=O)c2ccccc2Cl)CC1	0.52	110	1.3	-3.6*	-1.1	345*	261
O=C(NCc1ccc(F)cc1)c1cc(-c2ccco2)on1	-0.78	80	0.9	-3.9*	-0.73	673	177

From PubChem BioAssay
